From PubChem BioAssay (NCATS)
Records with an inconclusive call do not appear. Entries that show only a call come without a potency. Activity calls are given as the source filed them. Calls follow the shape of the dose curve; as a rule, active = well fitted inhibition curve with a large enough effect; inconclusive = small, poorly fitted or top-dose-only effect; inactive = no such curve, though single readings can be large or run the other way.

These compounds were tested on Zika virus NS2B-NS3 protease (unlinked complex) (assay: Primary screen GU Rhodamine qHTS for Zika virus inhibitors: Unlinked NS2B-NS3 protease assay (AID 1347159; also: nearly all actives have a fitted effect of over 60% in size)). Conditions: Recombinant ZIKV NS2B-NS3 protease, Rhodamine110 substrate fluorescence; series mostly up to 107 µM.
Outline: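 Noncovalent NS2B hydrophilic domain/NS3 protease complex (25 nM final) in 10 mM Tris-HCl pH 8.0, 0.01% Tween 20, preincubated 15 min with compounds (up to 114 microM), then 1.5 microM Rhodamine110 substrate. Fluorescence change over 15 min fitted to 4-parameter Hill.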
Potency is read from the fitted curve at half-maximal effect.

| Compound | Potency | activity change, negative = inhibition |
| --- | --- | --- |
| CO[C@@H](C)Cn1c(=O)n(C)c2cnc3ccc(-c4cncc(C(C)(C)O)c4)cc3c21 | inactive | – |
| C[C@@H]1O[C@@H](O[C@@H]2[C@@H](O)[C@@H](O[C@]3(CO)O[C@H](CO)[C@@H](O)[C@@H]3OC(=O)/C=C/c3ccc(O)cc3)O[C@H](CO)[C@H]2OC(=O)/C=C/c2ccc(O)cc2)[C@H](O)[C@H](O)[C@H]1O[C@@H]1O[C@@H](C)[C@H](O[C@@H]2OC[C@](O)(CO)[C@H]2O)[C@@H](O)[C@H]1O | inactive | – |
| O=C1NC(=O)C(c2cn(-c3ccccc3)nc2-c2ccc(F)cc2)N1 (stereo not given) | inactive | – |
| CCN1CCN(Cc2ccc(Nc3ncc(F)c(-c4cc(F)c5nc(C)n(C(C)C)c5c4)n3)nc2)CC1 | inactive | – |
| CCOc1ccc2nc(SCCN3CCOCC3)[nH]c2c1 | inactive | – |
| COC(=O)C12C(=O)C(C)=C(O)C1(C)C(C)=CC1C3(CO)CCC(O)C(C)(C)C3CCC12C (stereo not given) | inactive | – |
| c1ccc(-c2ncc(CN3CCN(c4ncccn4)CC3)[nH]2)cc1 | inactive | – |
| COC(=O)CC(O)CC(O)/C=C/c1c(C)ccc2c1C(O)CC(C)C2 (stereo not given) | inactive | – |
| CCCCC1CCN(CCCC(=O)c2ccccc2C)CC1 | inactive | – |
| Cn1nnc(-c2ccc(-c3ccc(N4C[C@H](CO)OC4=O)cc3F)cn2)n1 | inactive | – |
| CC(=O)N[C@H]1[C@H](O[C@H]2CC[C@@]3(C)C(CC[C@]4(C)C3CC=C3C5CC(C)(C)CC[C@]5(C(=O)O)[C@H](O)C[C@]34C)C2(C)C)O[C@H](CO[C@@H]2OC[C@H](O)[C@H](O)[C@H]2O[C@@H]2OC[C@@H](O)[C@H](O)[C@H]2O)[C@@H](O)[C@@H]1O (stereo not given in full) | inactive | – |
| OC/C=C/c1ccc(O[C@@H]2O[C@H](CO)[C@@H](O)[C@H](O)[C@H]2O)cc1 | inactive | – |
| C=C1C(=O)O[C@@H]2C/C(C)=C\C(=O)/C=C(\C)[C@@H](OC(=O)/C(C)=C\C)[C@H](O)[C@@H]12 | inactive | – |
| C=CC1(C)CC(OC(=O)/C(C)=C\COC(C)=O)C(C(=C)C(=O)O)C(O)C1C(=C)CO (stereo not given) | inactive | – |
| C[C@@H]1O[C@@H](O[C@H]2[C@H](O)[C@@H](O[C@@H]3O[C@H](CO)[C@@H](O)[C@H](O[C@@H]4O[C@H](CO)[C@@H](O)[C@H](O)[C@H]4O)[C@H]3O)[C@H](O[C@H]3CC[C@@]4(C)C(=CC[C@@H]5C4CC[C@@]4(C)C5C[C@@H]5OC6(CC[C@@](C)(CO[C@@H]7O[C@H](CO)[C@@H](O)[C@H](O)[C@H]7O)O6)[C@@H](C)[C@@H]54)C3)O[C@@H]2CO)[C@H](O)[C@H](O)[C@H]1O (stereo not given in full) | – | 33% [at 19.1 µM] (inactive) |
| C1CCC[C@H]2CCCN3CC[C@@H](CCCCCC[C@@H]4CCCN5CC[C@@H](CC1)O[C@@H]45)O[C@@H]23 | – | -7.05% [at 0.23 µM] (inactive) |
| CC(C)=CCC[C@](C)(O)[C@H]1CC[C@]2(C)[C@@H]1[C@H](O)CC1[C@@]3(C)CC[C@H](O)C(C)(C)C3[C@@H](O[C@@H]3O[C@H](CO)[C@@H](O)[C@H](O)[C@H]3O[C@@H]3OC[C@@H](O)[C@H](O)[C@H]3O)C[C@]12C (stereo not given in full) | inactive | – |
| C[C@@H]1O[C@@H](O[C@H]2[C@H](OC(=O)[C@]34CCC(C)(C)C[C@H]3C3=CCC5[C@@]6(C)C[C@H](O)[C@H](O[C@@H]7O[C@H](CO)[C@@H](O)[C@H](O)[C@H]7O)[C@@](C)(CO)C6[C@H](O)C[C@@]5(C)[C@]3(C)C[C@H]4O)OC[C@H](O)[C@@H]2O)[C@H](O)[C@H](O)[C@H]1O[C@@H]1OC[C@@H](O)[C@H](O[C@H]2OC[C@](O)(CO)[C@H]2O)[C@H]1O (stereo not given in full) | – | 7.01% [at 19.1 µM] (inactive) |
| NC(=O)c1cccc2cn(-c3ccc(C4CCCNC4)cc3)nc12 (stereo not given) | inactive | – |
| C[C@@H]1C(=O)OC[C@H]2C(C(=O)O)=C[C@@H]3CC(C)(C)C[C@]312 | inactive | – |

| Compound | Potency | activity change, negative = inhibition |
| --- | --- | --- |
| COc1cccc(C(=O)N2CCN(C(=O)COc3cccc(C)c3)CC2)c1OC | inactive | – |
| C=C(F)c1sc(CNCCCNc2cc(=O)c3ccccc3[nH]2)c(C)c1Br | inactive | – |
| O=C(O)Cc1cn(C2OCC(O)C(O)C2O[C@@H]2O[C@H](CO)[C@@H](O)[C@H](O)[C@H]2O)c2ccccc12 (stereo not given in full) | inactive | – |
| COc1ccc(-c2c(-c3cc(C(=O)O)ccn3)ncn2C)cc1 | inactive | – |
| CC(O)CCC1C(CO[C@@H]2O[C@H](CO)[C@@H](O)[C@H](O)[C@H]2O)CC(O)CC1(C)C (stereo not given in full) | inactive | – |
| C/C(=C\CCC1(C)C2CCC(C2)C1(C)O)C(=O)O (stereo not given) | 22.4 µM (active) | – |
| C=C1CC23CC1CCC2C12OC(=O)C(C)(CCC1O)C2C3C(=O)O (stereo not given) | inactive | – |
| Cc1cccc(C)c1OCc1cc(C(=O)N2CCC(c3ccncc3)CC2)no1 | inactive | – |
| COC(=O)[C@@H](O)[C@H]1[C@@]2(C)CC3(O)[C@@H](C(=O)[C@H]2O)[C@]24O[C@]25CC(=O)O[C@@H](c2ccoc2)[C@]5(C)CCC4[C@]13C (stereo not given in full) | inactive | – |
| COC(=O)CCSCc1ccc(-c2onc(C)c2NC(=O)OC(C)c2ccccc2Cl)cc1 (stereo not given) | inactive | – |
| CC(C)(C(=O)NCC(F)(F)C(F)(F)F)C(=O)NC1C(=O)Nc2ccccc2-c2ccccc21 (stereo not given) | inactive | – |
| C[C@]12C[C@@H](O)[C@@H]3C[C@@]1(O[C@@H]1O[C@H](CO)[C@@H](O)[C@H](O)[C@H]1O)[C@]3(COC(=O)c1ccccc1)C(=O)O2 | inactive | – |
| CC(O)(CC(=O)O)CC(=O)OCc1ccc(O[C@@H]2O[C@H](CO)[C@@H](O)[C@H](O)[C@H]2O)cc1 (stereo not given in full) | inactive | – |
| CC(C)C(CO)Nc1nc(Nc2cc(N)cc(Cl)c2)c2ncn(C(C)C)c2n1 (stereo not given) | inactive | – |
| O=S(=O)(c1ccc(S(=O)(=O)n2cnc3ccccc32)cc1)N1CCCCCC1 | inactive | – |
| C=C(C(=O)OC)C1C(O)CC2(C)C(=O)CCC(O)(CO)C2C1O (stereo not given) | inactive | – |
| Cc1ccc(F)cc1C(=O)Nc1ccc(C(=O)N2Cc3cccn3Cc3ccccc32)c(Cl)c1 | inactive | – |
| CCCOC(c1cc2nccc(C(=O)O)c2[nH]1)c1ccccc1Cl (stereo not given) | inactive | – |
| CC(C)N(CCCCOCC(=O)NS(C)(=O)=O)c1cnc(-c2ccccc2)c(-c2ccccc2)n1 | 7.94 µM (active) | – |
| O=C(CC1C(=O)Nc2ccccc21)OC[C@H]1O[C@@H](OCCc2ccc(O)cc2)[C@H](O)[C@@H](O)[C@@H]1O (stereo not given in full) | inactive | – |
